These results are taken from the supplement of paper PMC3334620.

The full ranking holds about 33,000 sequences; the median of “E-score (-0.5 to 0.5)” is about -0.0034, and the highest 2% start at about 0.25. The sample as a whole holds a higher share of the highest values than the screen did.

This experiment concerns the target T1, Yap3 (UniProt P38749).
T1 sequence: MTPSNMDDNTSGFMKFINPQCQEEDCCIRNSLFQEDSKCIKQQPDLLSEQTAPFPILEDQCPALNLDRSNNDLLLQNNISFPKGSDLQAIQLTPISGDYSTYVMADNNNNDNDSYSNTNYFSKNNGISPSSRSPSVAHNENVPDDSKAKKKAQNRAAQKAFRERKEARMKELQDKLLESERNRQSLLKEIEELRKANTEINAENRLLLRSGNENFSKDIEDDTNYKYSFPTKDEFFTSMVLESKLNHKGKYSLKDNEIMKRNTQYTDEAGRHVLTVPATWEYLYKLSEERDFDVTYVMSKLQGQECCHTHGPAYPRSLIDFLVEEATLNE
Nature of the experiment: PBM E-score (8-mer binding enrichment) (E-score (-0.5 to 0.5)); higher = stronger / more preferred TF binding. The following applies: protein concentration: 100 nM; construct: GST-full length. The method, boiled down: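 PURExpress in vitro transcription/translation supplied GST-tagged yeast transcription factors, either full-length or DNA-binding domain. Applied at about 100-200 nM to universal all-10-mer Agilent arrays double-stranded by primer extension, the bound protein was detected with fluorescent anti-GST. E-scores, modified Wilcoxon-Mann-Whitney statistics, were given by the Universal PBM Analysis Suite to ungapped eight-base words pooled with their reverse complements after masliner normalisation.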
Regarding GGATACGA, the “PBM E-score” value was 0.0439.

As to ATACGTCA, the “PBM E-score” value was 0.0839.

With ATCAGTAG, the “PBM E-score” value came to 0.0393.

As for GGAAAAAA, the “PBM E-score” value was determined as 0.248.

For the sequence CCCGCCCC, the “PBM E-score” value turned out to be 0.022.

AATAGTAT: the “PBM E-score” value was determined as 0.229.

Regarding CCAATGCC, the “PBM E-score” value was -0.162.

Consider CTAATATA, for which the “PBM E-score” value stood at 0.235.

Take CAGTAATG: the “PBM E-score” value is 0.0685.

In the case of AGCAGAGA, the “PBM E-score” value is -0.0117.

Regarding CAAGTATA, the “PBM E-score” value was -0.0229.

As for CGTAGATC, the “PBM E-score” value was 0.0115.

Regarding AATAGTAC, the “PBM E-score” value turned out to be 0.0612.

As for CGTCCAAC, the “PBM E-score” value was 0.0756.

As for TCGCGTAA, the “PBM E-score” value is 0.302.

As to GCTTATTA, the “PBM E-score” value turned out to be 0.232.

Turning to CCTATAAC, the “PBM E-score” value is -0.0793.

As to CTGTGATA, the “PBM E-score” value was -0.106.

ATTGAAAA: the “PBM E-score” value amounted to 0.266.

Consider CTAGAGAG, for which the “PBM E-score” value was found to be -0.139.

With ATATTCTA, the “PBM E-score” value came out at 0.175.

Turning to ACTAAGTG, the “PBM E-score” value is -0.00977.

On to CGTATCGC, for which the “PBM E-score” value is 0.0192.

Regarding GGTTAGTA, the “PBM E-score” value was found to be 0.0941.

Turning to AACATAAT, the “PBM E-score” value stood at 0.334.

Consider TAATTTCA, for which the “PBM E-score” value is 0.309.

As to ATTATTCC, the “PBM E-score” value was found to be 0.248.

Consider AATGCAAA, for which the “PBM E-score” value was determined as 0.262.

For the sequence CTACGGAA, the “PBM E-score” value was determined as 0.068.

Consider AAAATATG, for which the “PBM E-score” value was 0.256.

ATATTAGA: the “PBM E-score” value worked out at 0.175.

In the case of GAATTAGA, the “PBM E-score” value came to 0.136.

Turning to ACTTTATG, the “PBM E-score” value worked out at 0.124.

Consider ATCAATTG, for which the “PBM E-score” value was 0.159.

For the sequence CAGAAGCA, the “PBM E-score” value amounted to 0.137.

As to CGCTACAC, the “PBM E-score” value stood at -0.0665.

Consider ATCCGTTC, for which the “PBM E-score” value is 0.057.

Take ATACCATA: the “PBM E-score” value was 0.241.

On to CATTAAAA, for which the “PBM E-score” value came to 0.281.

For CAGTAGCA, the “PBM E-score” value was -0.0517.

ATTCAATC: the “PBM E-score” value is 0.0991.

Consider ACACATAA, for which the “PBM E-score” value turned out to be 0.299.

In the case of ACTATTCG, the “PBM E-score” value came out at 0.231.

On to ACAGAGGA, for which the “PBM E-score” value is -0.00698.

For the sequence AGAGGTAC, the “PBM E-score” value amounted to -0.248.

For the sequence ACAGAAAC, the “PBM E-score” value was found to be 0.285.

Turning to ACATAACA, the “PBM E-score” value was 0.285.

Consider CCATGTAG, for which the “PBM E-score” value is -0.014.

Regarding ATATAAGA, the “PBM E-score” value was 0.346.

ATAATACC: the “PBM E-score” value amounted to 0.226.

For CAGCCTAA, the “PBM E-score” value came out at -0.12.

In the case of AGTATGTG, the “PBM E-score” value is 0.203.

With TGACGTCA, the “PBM E-score” value worked out at 0.331.

As for GAACTCTC, the “PBM E-score” value amounted to -0.0889.

For GAGTAATA, the “PBM E-score” value came to 0.273.

Take CATCTACC: the “PBM E-score” value is 0.145.

GTTTATAA: the “PBM E-score” value is 0.224.

Turning to ACAAATAA, the “PBM E-score” value turned out to be 0.225.

As for CATCAACA, the “PBM E-score” value stood at 0.255.

For TATGCGAA, the “PBM E-score” value was 0.0891.

For CGGAAATC, the “PBM E-score” value is 0.12.

As for AATCGCGA, the “PBM E-score” value turned out to be 0.255.

With CGTCGCAG, the “PBM E-score” value came out at -0.0218.

As to GGAGTAAA, the “PBM E-score” value was found to be 0.267.

As for CTTCACTC, the “PBM E-score” value worked out at 0.0393.

In the case of CCATGAGG, the “PBM E-score” value is -0.0244.

Turning to CTGTGAAA, the “PBM E-score” value was 0.264.

Regarding GGAATCGA, the “PBM E-score” value was determined as -0.059.

With GCCGTATA, the “PBM E-score” value turned out to be 0.141.

As to TTATCAAA, the “PBM E-score” value was determined as 0.283.

In the case of TATATAAA, the “PBM E-score” value was 0.274.

Turning to GAATGTAA, the “PBM E-score” value was determined as 0.221.

For the sequence ATAAAGTC, the “PBM E-score” value is 0.133.

As to GCCTAATA, the “PBM E-score” value was 0.0577.

Turning to ATTAGAGC, the “PBM E-score” value is 0.116.

On to CAAATGAA, for which the “PBM E-score” value worked out at 0.14.

Consider GATTTTCA, for which the “PBM E-score” value was 0.175.

As for ACCAAAAA, the “PBM E-score” value came out at 0.277.

Turning to AATAGAAA, the “PBM E-score” value turned out to be 0.138.

As to CGATATTA, the “PBM E-score” value worked out at 0.358.

Regarding AACTTTTC, the “PBM E-score” value was 0.0947.

Turning to GCAGTGTA, the “PBM E-score” value was 0.0324.

Turning to CTATAATA, the “PBM E-score” value came out at 0.0592.

On to GAAAACTA, for which the “PBM E-score” value was 0.16.

Consider ATCGCACC, for which the “PBM E-score” value was found to be -0.106.

Take AAATTTCA: the “PBM E-score” value came to 0.0121.

Consider CAATACAA, for which the “PBM E-score” value was 0.187.

As to GTTAATCA, the “PBM E-score” value was 0.256.

As to GGTATAAA, the “PBM E-score” value came to 0.239.

As for CGACCCCA, the “PBM E-score” value was -0.16.

For the sequence CGTAATCA, the “PBM E-score” value amounted to 0.349.

For ACGCCGCG, the “PBM E-score” value was -0.0869.

As for ATAAAATC, the “PBM E-score” value is 0.207.

Consider CGTAAATC, for which the “PBM E-score” value came to -0.00431.

In the case of AATTTCAG, the “PBM E-score” value is 0.0354.

Consider ATATTAAT, for which the “PBM E-score” value was determined as 0.351.

For the sequence CCTACCCG, the “PBM E-score” value amounted to -0.174.

In the case of ATCCCTGA, the “PBM E-score” value came to -0.0313.

As for GGTGGCGA, the “PBM E-score” value was -0.0578.

Consider AGAAAGCA, for which the “PBM E-score” value was 0.232.

In the case of CATACACC, the “PBM E-score” value is 0.0314.

For AAAAACGA, the “PBM E-score” value amounted to 0.256.
